64 molecules from PubChem BioAssay can be followed below.

A short description of assay [1]: cytotoxicity in PAX8-dependent RMG-1 cells, dose response, cell-based, cherry-pick (AID 687029;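 active means signal drop whose fitted half-maximal concentration is at most twice the top valid dose, in every test run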;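 further: cells exposed to compound for 96 hours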).
A short description of assay [2]: non-specific cell cytotoxicity, dose response, cytotoxicity control for PAX8 inhibitor project, plate reader, dry powder samples (AID 743021).
The nature of assay [3]: cytotoxicity in IOSE-T80 ovarian epithelial cells, dose response, selectivity assay for PAX8 inhibitor project, cell-based, cherry-pick (AID 687032;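 active means fitted half-maximal concentration for viability loss no higher than twice the top valid dose, in every repeat run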;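 further: cells exposed to compound for 96 h before reading; 0% = neutral control wells and -100% = 2 µM mitoxantrone kill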).
The nature of assay [4]: inhibitors of CMV-promoter luciferase reporter, dose response, counter-screen for Pax8 inhibitor project, cell-based, HEK293, luminescence, dry powder (AID 743020;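 active means signal-lowering compounds whose fitted half-maximal concentration is at or below twice the top tested dose in every run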;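 further: HEK293 cells stably expressing the CMV luciferase reporter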).
The nature of assay [5]: IGROV1 ovarian cancer cell cytotoxicity, dose response, PAX8 inhibitor project, plate reader, dry powder samples (AID 743043).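 Further: more negative means fewer viable cells or more cytotoxicity.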
A short description of assay [6]: NIH:OVCAR-3 ovarian cancer cell cytotoxicity, dose response, PAX8 inhibitor project, plate reader, dry powder samples (AID 743044). As to conditions: max activity: at 35 µM, hits give low values unless noted.
The nature of assay [7]: IOSE-T80 ovarian epithelial cell cytotoxicity, dose response, cytotoxicity control for PAX8 inhibitor project, plate reader, dry powder samples (AID 743045).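 Further: 0% = neutral control median and -100% = positive control median; more negative values mean more cell killing.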
Assay [8] is described as follows: A2780 ovarian cancer cell cytotoxicity, dose response, cytotoxicity control, plate reader, dry powder samples (AID 743046).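 Further: 0% = neutral control wells and -100% = cytotoxic reference compound.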
Assay [9] can be described thus: cytotoxicity in OVCAR8 ovarian cancer cells, dose response, PAX8 project, cell-based, plate reader, dry powder samples (AID 743197).
Assay [10] in a line: DNA binders by acridine orange displacement, dose response, counter-screen for EWS/Fli inhibitor project, biochemical, fluorescence polarization, cherry-pick (AID 720586;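 active means fitted curve reaches a 35% signal fall AC35 below twice the sample's top valid tested dose, actives reach about 48 µM in these data; inactive means the rest, including activity in the rising direction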;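 further: 0% = neutral control median and -100% = 10 µM mitoxantrone control median; lower polarization ratio signals compound binding to DNA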). A general note: The purpose of a counterscreen is to sort out artefacts and off-target activity.

For some assays here: Entries with a potency or affinity are not part of this list. Inconclusive results are not listed. A number with no mark means an inactive call. This is one part of the list. Active and inactive are the calls of the source. Unless noted, how the calls were made is not given here.

In the case of `CC1=CC(C)(C)N2C(=O)C3(NCCc4c3[nH]c3ccccc43)c3cc(C)cc1c32` (stereo not given), the molecule was classed as inactive in assay [1] and in [2].

Take `O=c1[nH]nnc2c1ncn2C1OC(CO)C(O)C1O` (stereo not given): the molecule was called inactive in [1] and in [2].

Regarding `Cc1cc(O)c(C(C)C)cc1C1(c2cc(C(C)C)c(O)cc2C)OC(=O)c2ccccc21`, the outcome in [1] and in assay [2] was inactive.

As for `CCCCC(=O)NC(c1ccccc1OC)c1ccc2cccnc2c1O` (stereo not given), the call in [1] and in [2] was inactive.

On to `CC[C@@H]1CCC[C@@H](O)[C@@H](C)C(=O)O[C@H](C)[C@@H](C)C/C=C(C)/C(OC)=C\C(=O)N(C)C([C@@H](C)CC)C(=O)N(C)[C@@H](C(C)C)C(=O)N(C)[C@@H](COC)C(=O)N2CCC[C@H]2C(=O)N(C)[C@@H](C(C)C)C(=O)N2CCC[C@H]2C(=O)O1` (stereo not given in full), for which the call in assay [1] and in assay [2] was inactive.

Consider `COc1ccc(OC)c(-c2nnc3n2N=C(c2ccc(OC)c(OC4CCCC4)c2)CS3)c1`, for which the molecule was called inactive in assay [1] and in assay [2].

For the molecule `O=C(COc1ccccc1-c1ccccc1)N/N=C/c1ccc2ccccc2c1`, the outcome in assay [1] and in assay [2] was inactive.

Consider `Cc1cc(C)c2nc(SCC(=O)N3CC(=O)Nc4ccccc43)c(C#N)cc2c1`, for which the outcome in assay [1] and in assay [2] was inactive.

For the molecule `C=CC(=O)N1C/C(=C/c2ccc(F)cc2)C(=O)/C(=C\c2ccc(F)cc2)C1`, the result in assay [1] and in [2] was inactive.

For the molecule `COc1cc([C@@H]2c3cc4c(cc3[C@H](O)[C@H]3COC(=O)[C@H]23)OCO4)cc(OC)c1OC`, the molecule was classed as inactive in [1] and in [2].

`O=C(Cn1ncc(Cl)c(Cl)c1=O)N1CCN(S(=O)(=O)c2ccc3ccccc3c2)CC1`: the result in [1] and in assay [2] was inactive.

For the molecule `CCOC(=O)N1CCC(NC(=O)c2ccc3c(c2)N=C(C)c2c(C)ccc(C)c2S3)CC1`, the molecule was called inactive in assay [1] and in assay [2].

With `COc1ccc(-c2csc(NC(=O)c3ccccc3NS(=O)(=O)c3ccc(F)c(F)c3)n2)cc1`, the molecule was called inactive in [1] and in assay [2].

Consider `Cn1nnnc1Sc1ncnc2scc(-c3ccsc3)c12`, for which the outcome in assay [1] and in assay [2] was inactive.

`O=C(Nc1ccc(N2CCN(C(=O)c3cccs3)CC2)cc1)c1ccc([N+](=O)[O-])o1`: the molecule was called inactive in assay [1] and in assay [2].

On to `OC[C@H]1O[C@@H](n2cnc3c(NCc4ccco4)ncnc32)[C@H](O)[C@@H]1O`, for which the result in [1] and in [2] was inactive.

Turning to `CCCCCC(CC(=O)NO)C(=O)NC(C(=O)N1CCCC1CO)C(C)C` (stereo not given), the outcome in assay [1] and in assay [2] was inactive.

On to `COc1cc(-c2c(-c3cc(OC)c(OC)c(OC)c3)noc2C)ccc1F`, for which the result in assay [1] and in assay [2] was inactive.

In the case of `COc1cc2c(c(OC)c1OC)-c1ccc(OC)c(=O)cc1[C@@H](NC(C)=O)CC2`, the molecule was classed as inactive in [1] and in [2].

Regarding `CN1CCc2c(sc(NC(=O)c3ccc([N+](=O)[O-])o3)c2C(N)=O)C1`, the result in [1] and in assay [2] was inactive.

Turning to `C[C@@H]1CN([C@@H](C)CO)C(=O)Cc2cc(NC(=O)Nc3ccc(C(F)(F)F)cc3)ccc2O[C@@H]1CN(C)S(=O)(=O)c1ccc(Cl)cc1`, the call in assay [1] and in assay [2] was inactive.

Regarding `O=c1[nH]c(-c2ccccn2)nc2sc(-c3ccccc3)cc12`, the result in [1] and in assay [2] was inactive.

For `O=C(CCCN1C(=O)/C(=C/c2cccc(Br)c2)SC1=S)Nc1ccccn1`, the call in [1] and in assay [2] was inactive.

Take `O=C(C1CC1)N1C[C@@H]2N[C@H](C1)C2c1ccc(-c2ccccc2F)cc1` (stereo not given in full): the result in assay [1] and in assay [2] was inactive.

For `O=C(NC(Nc1nc2ccc([N+](=O)[O-])cc2s1)(C(F)(F)F)C(F)(F)F)c1ccccc1Cl`, the molecule was classed as inactive in assay [1] and in [2].

Consider `O=c1ccc2ccccc2c2ccccc12`, for which the result in assay [1] and in [2] was inactive.

Take `Cc1cc(-c2n[nH]c(=S)n2/N=C/C(Br)=C/c2ccccc2)n[nH]1`: the molecule was classed as inactive in [1] and in assay [2].

`O=C(/C=C/c1cccs1)NC(=S)NNC(=O)c1ccccc1O`: the result in assay [1] and in [2] was inactive.

Consider `CC(=NNc1cc(C)c2ccccc2n1)c1ccccn1`, for which the outcome in assay [1] and in [2] was inactive.

With `CN(C)c1ncnc2c1nnn2C1OC(CO)C(O)C1O` (stereo not given), the outcome in assay [1] and in assay [2] was inactive.

For `CCN(CC)CCCNc1nc2ccccc2c2[nH]c3ccc(OC)cc3c12`, the call in assay [1] and in assay [2] was inactive.

`C#CCN(C[C@@H]1[C@@H](OC(=O)NC2CCCC2)[C@@H](OC(=O)NC2CCCC2)Cn2c(=O)ccc(=O)n21)S(=O)(=O)c1ccc(C)cc1`: the call in assay [1] and in [2] was inactive.

Take `O=C(CCS(=O)(=O)c1ccc(Cl)cc1)Nc1nc(-c2ccncc2)cs1`: the result in assay [1] and in [2] was inactive.

As to `COc1cc(CNc2ncnc3c2ncn3[C@H]2CN(Cc3ccc(-c4ccccc4)cc3)C[C@@H](CO)O2)cc(OC)c1OC`, the outcome in assay [1] and in assay [2] was inactive.

On to `CN(/N=C/c1ccc(O)cc1O)c1nc(-c2ccccc2)cc(-c2ccccc2)n1`, for which the molecule was called inactive in assay [1] and in assay [2].

On to `N#C[C@@H]1[C@H](c2ccc(C#Cc3ccc(F)cc3)cc2)[C@@H](CO)N1C(=O)Nc1ccc(F)cc1`, for which the molecule was called inactive in assay [1] and in assay [2].

On to `COc1cc(C2C(C#N)=C(N)Oc3cc4c(cc32)OCO4)cc(OC)c1OC` (stereo not given), for which the outcome in assay [1] and in [2] was inactive.

`Cc1ccc(S(=O)(=O)N2CCCCC2)cc1NC(=O)Cn1ncc(Cl)c(Cl)c1=O`: the molecule was called inactive in assay [1] and in assay [2].

On to `Cc1cccc(N(C)S(=O)(=O)c2ccc(-c3cnc(C4CC4)o3)cc2)c1`, for which the outcome in assay [1] and in assay [2] was inactive.

On to `Oc1c(Cl)cc(CN2CCOCC2)c2cccnc12`, for which the molecule was called inactive in assay [1] and in [2].

Take `C[C@H]1O[C@@H](O[C@H]2[C@@H](O)C[C@H](O[C@H]3[C@@H](O)C[C@H](O[C@H]4CC[C@@]5(C)[C@H](CC[C@@H]6[C@@H]5C[C@@H](O)[C@]5(C)[C@@H](C7=CC(=O)OC7)CC[C@]65O)C4)O[C@@H]3C)O[C@@H]2C)C[C@H](O)[C@@H]1O`: the result in assay [1] and in [2] was inactive.

Turning to `COc1cccc(/C=N/Nc2ccc([N+](=O)[O-])cn2)c1O`, the molecule was classed as inactive in [1] and in [2].

For the molecule `CC(C)(C)N(Cc1ccc2c(c1)OCO2)C(=O)/C=C\S(=O)c1ccccc1` (stereo not given), the outcome in assay [1] and in [2] was inactive.

`CC(=O)c1cc(NC(=O)c2cccc(C(F)(F)F)c2)c(=O)oc1C`: the molecule was classed as inactive in assay [1] and in assay [2].

For the molecule `Cn1c(=O)[nH]c(=O)c2c1nc([N+](=O)[O-])n2Cc1ccccc1`, the molecule was classed as inactive in assay [1] and in assay [2].

For `COc1cccc2c1C(=O)c1c(O)c3c(c(O)c1C2=O)C[C@@](O)(C(C)=O)C[C@@H]3O[C@H]1C[C@H](N)[C@H](O)[C@H](C)O1`, the outcome in [1] and in assay [2] was inactive.

For `COc1ccc(NC(=O)C(=O)NCC2CCCN2S(=O)(=O)c2ccc(C)cc2)cc1` (stereo not given), the molecule was classed as inactive in [1] and in [2].

On to `O=[N+]([O-])c1ccc(O)c(-c2cc(C(F)(F)F)nc(-c3ccccc3)n2)c1`, for which the call in [1] and in assay [2] was inactive.

As for `CC(=O)NC(c1ccc(C(C)C)cc1)c1ccc2cccnc2c1O` (stereo not given), the result in assay [1] and in assay [2] was inactive.

As to `Cc1cccc(/C=C(\c2nc3ccccc3[nH]2)S(=O)(=O)c2ccccc2)c1`, the molecule was classed as inactive in [1] and in assay [2].

As for `COc1ccc(-c2cnc3c(NC=O)cc(-c4cccc(NS(C)(=O)=O)c4)cn23)cc1OC`, the outcome in [1] and in assay [2] was inactive.

Consider `CCN(CC)S(=O)(=O)c1cccc(NC(=O)Nc2cccc(C(F)(F)F)c2)c1`, for which the molecule was called inactive in [1] and in assay [2].

For the molecule `O=[N+]([O-])c1ccc(N/N=C/c2sc(N3CCOCC3)nc2-c2ccccc2)c(S(=O)(=O)Nc2ccc(Cl)cc2)c1`, the molecule was classed as inactive in [1] and in assay [2].

As to `O=C(COC(=O)/C(=C/c1cccs1)c1cccs1)NC(c1ccccc1)c1ccccc1`, the outcome in assay [1] and in assay [2] was inactive.

Regarding `CC(=O)Nc1ccc(-c2ccnc3c2CC(C(=O)NCc2ccccc2)O3)cc1` (stereo not given), the call in assay [1] and in assay [2] was inactive.

Turning to `COc1ccc2c3c([nH]c2c1)[C@@H](CO)N(C(=O)Nc1cccc(F)c1)CC31CCN(S(=O)(=O)c2cccc(C)c2)CC1`, the molecule was called inactive in [3], in [4], in assay [2], in assay [5], in assay [7] and in assay [8]. In addition, the call in assay [9] was inactive. The max activity in assay [6] was -9.13% [at 8 µM, hits give low values].

As for `CN(C)CCCN(C(=O)CCOc1ccccc1)c1nc2c(F)cccc2s1`, the molecule was called inactive in assay [1], in assay [2], in assay [7] and in [8].

`CCC(=O)N1CCN(c2ccc(NC(=O)c3ccc([N+](=O)[O-])o3)cc2Cl)CC1`: the call in [1] and in [2] was inactive.

Take `Oc1ccc(C[C@H]2CNC(=S)N2CC2CCCN2C[C@H](Cc2ccc(O)cc2)N2C[C@H](Cc3ccccc3)N(CC3CCCCCC3)C2=S)cc1` (stereo not given in full): the molecule was called inactive in assay [3], in [4] and in assay [2].

Consider `COc1ccc(C#Cc2ccc([C@H]3[C@@H](CO)N4CCCCN(C(=O)Nc5ccccc5)C[C@H]34)cc2)cc1`, for which the molecule was called inactive in [3], in assay [4], in assay [2], in assay [5], in assay [7] and in assay [8]. The result in assay [9] was inactive.

In the case of `C[C@H](CO)N1C[C@H](C)[C@@H](CN(C)S(=O)(=O)c2ccc(Cl)cc2)OCCCC[C@H](C)Oc2ccc(NS(=O)(=O)c3ccc(F)cc3)cc2C1=O`, the call in assay [3], in [4], in assay [2], in [5], in assay [7] and in [9] was inactive.

Turning to `C[C@H]1CN([C@@H](C)CO)S(=O)(=O)c2ccc(C#Cc3ccncc3)cc2O[C@@H]1CN(C)C(=O)Nc1ccc2c(c1)OCO2`, the molecule was classed as inactive in assay [3], in assay [4] and in [2]. Moreover, in assay [10], the AC35 entry was “inactive”.

Regarding `COc1ccc(NC(=O)Nc2ccc3c(c2)C(=O)N([C@@H](C)CO)C[C@@H](C)[C@@H](CN(C)Cc2ccc(C(F)(F)F)cc2)O3)cc1`, the outcome in [3], in [4], in assay [2], in [5], in assay [7] and in [8] was inactive. In assay [9], the call was inactive. Further, the max activity in assay [6] was -14.9% [at 0.5 µM, hits give low values].

On to `Cc1ccc(S(=O)(=O)Nc2ccc3c(c2)C(=O)N([C@H](C)CO)C[C@H](C)[C@@H](CN(C)S(=O)(=O)c2ccc(F)cc2)OCCCC[C@H](C)O3)cc1`, for which the molecule was called inactive in [3], in [4] and in [2].
